DT40 TDP1 no CPT: qHTS for Inhibitors of human tyrosyl-DNA phosphodiesterase 1 (TDP1): qHTS in cells in absence of CPT. DT40 Tdp1-/- hTDP1 cells, no CPT, ATP luminescence, 48 h. Potency, µM (doses to about 46.2 µM), usual class: inhibitors. actives 15% (n = 420,000); also: nearly all actives have a fitted effect of over 55% in size
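Stably hTDP1-transfected Tdp1-null chicken DT40 cells were treated with library compounds minus camptothecin and grown for at least 48 hr at 37 °C, after which cellular ATP was quantified by luminescence.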
IL-1B inflam inh: blocks inflammasome-driven IL-1 beta release | actives 4.7% (n = 360,000) | AID 743279 | THP-1 LPS/ATP IL-1B secretion, AlphaLISA, 16 h; hits give low values | activity change, % at 57.5 µM; in the data active = activity change below about -50%; inconclusive = mostly about -30% to -49%
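Secreted IL-1B measured by AlphaLISA bead assay after 16 h compound exposure of THP-1 cells; compounds (final up to 57.5 uM) added 1 h before LPS (250 ng/mL) and ATP (1.25 mM) stimulation; lower signal means less secretion.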
TDP1 cell CPT: DT40-hTDP1 cell growth loss with CPT; actives 12% (n = 420,000); chicken DT40 Tdp1-/-;hTDP1 cells + 20 nM CPT, ATP luminescence, 48 h; AID 686979; Potency, µM (doses to about 46.2 µM), actives largely listed as inhibitors; also: nearly all actives have a fitted effect of over 55% in size
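Chicken DT40 Tdp1-/- cells stably complemented with human TDP1 were seeded at 400 cells/well in medium containing 20 nM camptothecin, exposed to pin-transferred compounds, and grown at 37 °C for at least 48 hr. Viability was read as ATP luminescence.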
HT1080NT lethal: kills 2HG-producing HT-1080-NT fibrosarcoma cells; actives 1.6% (n = 360,000); Potency, µM (doses to about 46.1 µM), most hits filed as cytotoxic; HT-1080-NT fibrosarcoma viability, CellTiter-Glo ATP luminescence, 48 h; AID 686970;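 also: NT is the 2HG producing partner of a matched IDH1 knockdown line; nearly all actives have a fitted effect of over 55% in size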
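HT-1080-NT fibrosarcoma cells (2HG-overproducing), 750 cells/well in RPMI with 5% FBS, dosed after 2 h and incubated 48 h at 37C. CellTiter-Glo luminescence normalized to DMSO and no-cell wells; concentration-response curves fitted and classed.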
HT1080 IDH1KD tx: HT-1080 IDH1 knockdown cell toxicity (counter line); HT-1080 IDH1 knockdown viability, ATP luminescence, 48 h; Potency, µM (top dose mostly 46.1 µM), actives largely listed as cytotoxic; actives 2% (n = 360,000); AID 686971
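IDH1KD HT-1080 cells, 750/well, RPMI + 5% FBS; compound pinned after 2 h settling; 48 h, 37 °C; CellTiter-Glo luminescence; % activity normalised to DMSO and no-cell wells; curves fitted, classed by r2 and efficacy.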
Each line names hits and unclear results; the compound was inactive in the other large screens. Sampled rows, rich in hits. Any-hit rate of the full collection: about 19%. Unless noted, calls follow the shape of the dose curve; as a rule, active = well fitted curve in the direction sought with a large enough effect; inconclusive = small, poorly fitted or top-dose-only effect, or another doubt; inactive = no such curve, though single readings can be large; an effect the other way counts as inactive or inconclusive.

COc1ccc(C2C(=O)N(C3CCCCCC3)CC(=O)N2Cc2ccc(C)cc2)cc1OC (stereo unspecified)	DT40 TDP1 no CPT 23.1µM, TDP1 cell CPT 23.1µM (no result: IL-1B inflam inh, HT1080NT lethal, HT1080 IDH1KD tx)
COc1ccc(NC(C)C(=O)N/N=C/c2ccccc2OCc2ccc(Br)cc2)cc1 (stereo unspecified)	DT40 TDP1 no CPT 22µM, TDP1 cell CPT inconclusive
CC1=NOC(=O)/C1=C/c1ccc(O)c(Br)c1	DT40 TDP1 no CPT inconclusive
CCOc1ccccc1N1CC(C(=O)NCCOc2ccccc2OC)CC1=O (stereo unspecified)	none
COc1ccc(CN2CCCC(N3CCN(c4cccc(Cl)c4)CC3)C2)cc1OC (stereo unspecified)	DT40 TDP1 no CPT 23µM, TDP1 cell CPT inconclusive
COc1c(C)cc(C(O)c2ncc(-c3ccc(C(F)(F)F)cc3)[nH]2)cc1C (stereo unspecified)	DT40 TDP1 no CPT inconclusive, TDP1 cell CPT inconclusive, HT1080NT lethal inconclusive, HT1080 IDH1KD tx 16µM
Cc1cc(/C=C(/C#N)c2cccc(F)c2)c(C)n1-c1cccnc1	DT40 TDP1 no CPT inconclusive, IL-1B inflam inh -89, TDP1 cell CPT inconclusive, HT1080NT lethal inconclusive
Clc1nnc(N2CCCCC2)c2ccccc12	DT40 TDP1 no CPT inconclusive, IL-1B inflam inh -81, TDP1 cell CPT inconclusive
Cc1sc2nc(CN3CCOCC3)nc(N3CCN(S(=O)(=O)c4ccccc4)CC3)c2c1C	DT40 TDP1 no CPT inconclusive, TDP1 cell CPT inconclusive
N#CC1C(C#N)N2CCCN2C1c1ccc(Cl)cc1 (stereo unspecified)	DT40 TDP1 no CPT 7.3µM, TDP1 cell CPT 8.2µM
CCCN1CCc2[nH]c(=S)[nH]c(=O)c2C1	none
CCOc1ccc(NC(=O)COC(=O)c2cc(S(=O)(=O)N3CCCC3)ccc2C)cc1	DT40 TDP1 no CPT inconclusive, TDP1 cell CPT 20.6µM
Oc1c(Br)cccc1/C=N/c1ncn[nH]1	none
N#Cc1ccccc1COc1cccc2c1CCCC2O (stereo unspecified)	DT40 TDP1 no CPT 15µM, TDP1 cell CPT inconclusive
Cc1ccc(-n2sc3cc(F)ccc3c2=O)c(C)c1	DT40 TDP1 no CPT 2.3µM, IL-1B inflam inh -103, TDP1 cell CPT 2.9µM, HT1080NT lethal inconclusive, HT1080 IDH1KD tx inconclusive
O=C1C(c2ccc(F)cc2)N(Cc2ccc3c(c2)OCO3)C(=O)CN1C1CCCCC1 (stereo unspecified)	TDP1 cell CPT inconclusive
COc1ccc(OC)c(NC(=O)Cn2cc(C#N)c3ccccc32)c1	none
CCC(NC(=O)OCc1ccccc1)C(=O)Oc1ccc2ccc(=O)oc2c1 (stereo unspecified)	DT40 TDP1 no CPT inconclusive, TDP1 cell CPT inconclusive
COc1ccc(C(=O)NNC(=O)CN2CCC(n3nnc4cc(F)ccc43)CC2)cc1	none
C/C(=N\Nc1ccccn1)c1ccc(N2CCOCC2)cc1	DT40 TDP1 no CPT inconclusive, TDP1 cell CPT inconclusive
Cc1ccc(CNC(=O)C2CCCN(S(=O)(=O)c3ccc4c(c3)oc(=O)n4C)C2)cc1 (stereo unspecified)	DT40 TDP1 no CPT inconclusive (no result: IL-1B inflam inh, HT1080NT lethal, HT1080 IDH1KD tx)
CCc1noc(C)c1C(=O)Nc1ccc(C)c(S(=O)(=O)N2CCCCCC2)c1	DT40 TDP1 no CPT inconclusive, TDP1 cell CPT 16µM
CCN(CC)S(=O)(=O)c1ccc(C(O)=C(C#N)c2nc3ccccc3n2C)cc1	DT40 TDP1 no CPT 13µM, IL-1B inflam inh -72.2, TDP1 cell CPT 16.4µM
COc1cc(NC(=O)COc2ccc(-n3ccnc3)cc2)cc(OC)c1	DT40 TDP1 no CPT inconclusive, IL-1B inflam inh -106, TDP1 cell CPT inconclusive
COc1ccccc1N1CCN(C(=O)CCS(=O)(=O)c2ccc3c(c2)oc(=O)n3C)CC1	none
CN1CCN(c2ncnc3c2ncn3[C@H]2CN(Cc3ccc(F)cc3)C[C@@H](CO)O2)CC1	TDP1 cell CPT inconclusive
CC(CCc1ccccc1)NC(=O)C1CCN(S(=O)(=O)N2CCCCC2)CC1 (stereo unspecified)	DT40 TDP1 no CPT inconclusive, IL-1B inflam inh -56, TDP1 cell CPT inconclusive
O=C(NCc1ccccn1)c1cccc(S(=O)(=O)NCc2ccccc2)c1	none
Cc1cc(C)c2c(-n3cccc3)c(NC(=O)OC(C)C)sc2n1	DT40 TDP1 no CPT 20.6µM, TDP1 cell CPT 18.4µM
COc1ccc(N2Cc3cccc(C(=O)Nc4ccc(C)c(C)c4)c3C2=O)cc1	none (no result: IL-1B inflam inh, HT1080NT lethal, HT1080 IDH1KD tx)
Cc1ccc(C)c(C(=O)Cn2c(NCCO)nc3ccccc32)c1	TDP1 cell CPT inconclusive
COCCNC(=O)C1(C)CCN(Cc2ccccc2C#N)C1 (stereo unspecified)	HT1080 IDH1KD tx inconclusive
Cc1cc(C)c(S(=O)(=O)c2cccc(Br)c2C)c(Cl)n1	none
Cc1ccccc1Nc1nnc(SCC(=O)c2c(N)n(C3CC3)c(=O)[nH]c2=O)s1	none
Cc1ccccc1N1CC(C(=O)Nc2ccc(S(=O)(=O)N3CCCCC3)cc2)CC1=O (stereo unspecified)	DT40 TDP1 no CPT 16µM, TDP1 cell CPT inconclusive
COC(=O)c1ccc(-c2cccc3c2OC(CNC(=O)/C=C/c2ccc(OC)c(OC)c2)C3)nc1 (stereo unspecified)	TDP1 cell CPT inconclusive (no result: IL-1B inflam inh, HT1080NT lethal, HT1080 IDH1KD tx)
CCOc1ccc(CCNC(=O)CCn2c(=O)c3cccn3c3ccc(F)cc32)cc1OCC	DT40 TDP1 no CPT 13µM, TDP1 cell CPT inconclusive (no result: IL-1B inflam inh, HT1080NT lethal, HT1080 IDH1KD tx)
CC(C)(C)C(O)CN1CCCC1 (stereo unspecified)	none
Cc1ccc(N2CC(O)=C(c3nc4ccccc4c(=O)[nH]3)C2=N)cc1C	DT40 TDP1 no CPT inconclusive, TDP1 cell CPT inconclusive, HT1080NT lethal inconclusive, HT1080 IDH1KD tx inconclusive
CC1=CC2=NC(=O)/C(=C\c3ccc(-c4cccc(Cl)c4)o3)C(=N)N2O1	DT40 TDP1 no CPT 2.6µM, TDP1 cell CPT 4.6µM, HT1080NT lethal 10µM, HT1080 IDH1KD tx 8.2µM
CC(C)Oc1ccc(CNC(=O)c2sc3ncccc3c2-n2cccc2)cc1	DT40 TDP1 no CPT 18.4µM, TDP1 cell CPT 20.6µM (no result: IL-1B inflam inh, HT1080NT lethal, HT1080 IDH1KD tx)
CCCNC(=O)C1(C)CCCN(Cc2cccc(C#N)c2)C1 (stereo unspecified)	DT40 TDP1 no CPT 21µM, TDP1 cell CPT 18µM, HT1080 IDH1KD tx inconclusive
O=c1c2ccccc2nnn1Cc1ccc(F)cc1	TDP1 cell CPT inconclusive
Nc1ncnc2c1ncn2-c1ccccc1Cl	none
